# Measured values from PubChem BioAssay.
# Results with a measured potency or affinity are listed apart. Values without a mark were called inactive.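 Rule for the calls: active = signal drop whose fitted half-maximal concentration is at most twice the top valid dose, in every test run; inconclusive = mixed calls across runs, poor fit, or flat 30 to 70% inhibition; inactive = wrong direction, flat within 30%, or potency beyond limit.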
# Assay: RMG-1 ovarian cancer cell viability loss – cherry-pick, dose response (AID 687029);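 note: cells exposed to compound for 96 hours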
# Conditions: RMG-1 viability, CellTiterGlo ATP luminescence, 96 h; series mostly up to 35 µM; activity change, negative = inhibition: at the top concentration
row,Structure (SMILES),"activity change, negative = inhibition [%]"
1,CC(C)CC#Cc1ccc2c(c1)O[C@H](CN(C)S(=O)(=O)c1ccc(F)cc1)[C@H](C)CN([C@@H](C)CO)S2(=O)=O,11.9
2,C[C@@H]1CN([C@H](C)CO)C(=O)c2cc(NS(=O)(=O)c3ccc(F)cc3)ccc2O[C@@H]1CN(C)Cc1ccc(C(F)(F)F)cc1,17.4
3,O=C(Nc1cccc(F)c1)N1CCCCN2[C@@H](CO)[C@@H](c3ccc(-c4ccncc4)cc3)[C@@H]2C1,17
4,C[C@@H]1CCCCO[C@H](CN(C)C(=O)c2ccccc2)[C@@H](C)CN([C@@H](C)CO)C(=O)c2cc(NC(=O)Nc3ccc(C(F)(F)F)cc3)ccc2O1,25.2
5,COc1ccc(S(=O)(=O)N2CCCCN3[C@H](C2)[C@H](c2ccc(C#CC(C)C)cc2)[C@@H]3CO)cc1,8.61
6,C[C@H](CO)N1C[C@H](C)[C@H](CN(C)Cc2ccc3c(c2)OCO3)OCCCC[C@H](C)Oc2ccc(NS(=O)(=O)c3ccc(Cl)cc3)cc2C1=O,13.3
7,C[C@@H]1CCCCO[C@H](CN(C)C(=O)Cc2ccccc2)[C@H](C)CN([C@@H](C)CO)C(=O)c2cc(NC(=O)Nc3ccc(C(F)(F)F)cc3)ccc2O1,24.1
8,COc1ccc(S(=O)(=O)Nc2ccc3c(c2)C(=O)N([C@H](C)CO)C[C@@H](C)[C@H](CN(C)S(=O)(=O)c2ccc(F)cc2)OCCCC[C@H](C)O3)cc1,25.2
9,C[C@H](O)C#Cc1ccc2c(c1)O[C@@H](CN(C)Cc1ccc(-c3ccccc3)cc1)[C@@H](C)CN([C@@H](C)CO)S2(=O)=O,5.42
10,C[C@@H]1CN([C@H](C)CO)C(=O)c2cc(NC(=O)Nc3ccc(C(F)(F)F)cc3)ccc2O[C@@H](C)CCCCO[C@H]1CN(C)C(=O)Nc1ccc(F)cc1,21.3
11,C[C@H]1CN([C@@H](C)CO)C(=O)c2ccccc2-c2ccccc2CO[C@H]1CN(C)S(=O)(=O)c1ccc(C(F)(F)F)cc1,17.9
12,C[C@@H]1CN([C@@H](C)CO)C(=O)Cc2cc(NC(=O)Nc3ccc(F)cc3)ccc2O[C@H]1CN(C)Cc1ccc(Cl)c(Cl)c1,20.4
13,C[C@@H]1CN([C@@H](C)CO)S(=O)(=O)c2ccc(C#C[C@@H](C)O)cc2O[C@@H]1CN(C)Cc1ccc(-c2ccccc2)cc1,11.4
14,Cc1ccc(S(=O)(=O)N(C)C[C@H]2Oc3ccc(NC(=O)Nc4ccc(C(F)(F)F)cc4)cc3CC(=O)N([C@H](C)CO)C[C@@H]2C)cc1,16.1
15,C[C@@H]1CN([C@H](C)CO)C(=O)c2cc(NC(=O)Nc3ccc(F)cc3)ccc2O[C@@H](C)CCCCO[C@H]1CN(C)C(=O)Nc1ccc(F)cc1,9.15
16,C[C@@H]1CCCCO[C@@H](CN(C)C(=O)Nc2ccc(C(F)(F)F)cc2)[C@H](C)CN([C@H](C)CO)C(=O)c2cc(NS(=O)(=O)c3ccccc3)ccc2O1,32.8
17,CN1c2ccc(-c3ccc(C#N)cc3)cc2[C@@H]2[C@@H](CCN2C(=O)NC2CCCCC2)[C@@H]1CO,2.56
18,CN1c2ccc(C3=CCCCC3)cc2[C@H]2[C@H](CCN2C(=O)NC2CCCCC2)[C@@H]1CO,8.68
19,C[C@@H]1CCCCO[C@@H](CN(C)Cc2ccc(Cl)c(Cl)c2)[C@H](C)CN([C@H](C)CO)C(=O)c2cc(NS(=O)(=O)c3ccc(F)cc3)ccc2O1,10.1
20,C[C@@H]1CN([C@@H](C)CO)C(=O)Cc2cc(NC(=O)Nc3ccc(C(F)(F)F)cc3)ccc2O[C@H]1CN(C)Cc1ccc(Oc2ccccc2)cc1,40.7
21,Cc1ccc(S(=O)(=O)Nc2ccc3c(c2)C(=O)N([C@@H](C)CO)C[C@H](C)[C@H](CN(C)Cc2ccc(C(F)(F)F)cc2)OCCCC[C@@H](C)O3)cc1,2.37
22,CCCC#Cc1ccc2c(c1)O[C@H](CN(C)Cc1ccccc1)[C@@H](C)CN([C@H](C)CO)S2(=O)=O,16.2
23,Cc1ccc(S(=O)(=O)N(C)C[C@@H]2OCCCC[C@H](C)Oc3ccc(NS(=O)(=O)c4ccc(F)cc4)cc3C(=O)N([C@H](C)CO)C[C@H]2C)cc1,15.4
24,COc1ccc(S(=O)(=O)N(C)C[C@H]2Oc3ccc(NC(=O)Nc4ccc(C(F)(F)F)cc4)cc3CC(=O)N([C@H](C)CO)C[C@@H]2C)cc1,24.4
25,CNC[C@@H]1Oc2cc(C#CC3CCCCC3)ccc2S(=O)(=O)N([C@@H](C)CO)C[C@@H]1C,15
26,C[C@@H]1CCCCO[C@H](CN(C)C(=O)Nc2ccc(C(F)(F)F)cc2)[C@H](C)CN([C@@H](C)CO)C(=O)c2cc(NS(=O)(=O)c3ccc(Cl)cc3)ccc2O1,21.9
